Assay outcomes: PubChem BioAssay, National Center for Advancing Translational Sciences (NCATS)
S-ASM inh – blocks human secretory acid sphingomyelinase; P17405; placental ASM, HMU-PC fluorogenic substrate, 60 min; Potency, µM (doses to about 57.5 µM), without a hit: at the top dose activity change, negative = inhibition, usual class: inhibitors; actives 0.006% (n = 340,000); AID 504937; further: potency means the concentration at half of the fitted maximal effect
Target sequence (P17405 47-631 limits assumed): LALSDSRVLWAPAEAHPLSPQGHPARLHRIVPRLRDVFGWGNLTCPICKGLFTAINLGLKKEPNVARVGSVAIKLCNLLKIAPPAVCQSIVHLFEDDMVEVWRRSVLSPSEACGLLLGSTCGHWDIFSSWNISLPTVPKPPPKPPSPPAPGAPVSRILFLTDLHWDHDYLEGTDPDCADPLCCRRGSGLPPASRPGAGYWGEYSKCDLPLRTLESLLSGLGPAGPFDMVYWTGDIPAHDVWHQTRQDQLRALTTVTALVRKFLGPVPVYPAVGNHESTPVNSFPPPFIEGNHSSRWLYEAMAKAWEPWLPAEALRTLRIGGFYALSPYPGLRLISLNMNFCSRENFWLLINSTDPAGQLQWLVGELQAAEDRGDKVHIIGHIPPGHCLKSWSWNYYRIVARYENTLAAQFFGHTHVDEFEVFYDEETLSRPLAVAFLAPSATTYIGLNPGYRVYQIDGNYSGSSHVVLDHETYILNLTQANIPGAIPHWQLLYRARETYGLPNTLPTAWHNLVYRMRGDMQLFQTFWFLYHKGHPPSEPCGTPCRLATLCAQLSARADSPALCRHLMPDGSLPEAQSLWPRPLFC
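Steps: dispense placental human ASM, pin compound, wait 10 min at room temperature, add HMU-PC0 substrate at 9 uM final, incubate 60 min at 37 °C, add stop solution raising pH to 10, read fluorescence.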
IL1B secr inh – inflammasome signaling inhibition, IL-1 beta readout. activity change, % at 57.5 µM. AID 743279. actives 4.7% (n = 360,000). THP-1 LPS/ATP IL-1B secretion, AlphaLISA, 16 h; hits give low values; in the data active means activity change below about -50%; inconclusive means mostly about -30% to -49%; further: on the % scale 0 is the no-effect control and ±100 the full control effect
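Secreted IL-1B measured by AlphaLISA bead assay after 16 h compound exposure of THP-1 cells; compounds (final up to 57.5 uM) added 1 h before LPS (250 ng/mL) and ATP (1.25 mM) stimulation; lower signal means less secretion.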
TGFb inhibitor – inhibitors of TGF-b signaling. HepG2 CAGA-GFP TGF-b/SMAD3 reporter, GFP fluorescence, 18 h; TGF-beta stimulated, 500 pg/mL final. Potency, µM (series often up to 46.1 µM), for inactives: top-dose activity, negative = inhibition, most hits filed as inhibitors. actives 1.2% (n = 410,000). AID 588855; further: potency means the concentration at half of the fitted maximal effect; on the % scale 0 is the no-effect control and ±100 the full control effect; nearly all actives have a fitted effect of over 65% in size
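Cell-based qHTS in HEPG2 carrying a CAGA-GFP Smad reporter; compounds added before 500 pg/mL final TGF-beta, 18 h incubation at 37 degrees C, GFP fluorescence quantified per cell by imaging cytometry.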
DT40 TDP1 CPT – DT40-hTDP1 cell growth loss with CPT | actives 12% (n = 420,000) | chicken DT40 Tdp1-/-;hTDP1 cells + 20 nM CPT, ATP luminescence, 48 h | Potency, µM (top dose mostly 46.2 µM), inactives show top-dose activity change, negative = growth inhibition, actives largely listed as inhibitors | AID 686979; further: potency means the concentration at half of the fitted maximal effect; on the % scale 0 is the no-effect control and ±100 the full control effect; nearly all actives have a fitted effect of over 55% in size
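Chicken DT40 Tdp1-/- cells complemented with human TDP1, 400 cells/well, exposed to compounds plus 20 nM camptothecin for at least 48 h at 37 C; viability read as ATP content by CellTiter-Glo luminescence.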
HepG2 viability – counter-screen for TGF-b inhibitors: cytotoxicity in HepG2 cells. actives 0.76% (n = 410,000). AID 588856. Potency, µM (titrated, usually from 46.1 µM), for inactives: at the highest dose activity change, negative = cytotoxicity, usual class: cytotoxic. HepG2 CAGA-GFP viability, ATP luminescence, 18 h; further: potency means the concentration at half of the fitted maximal effect
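CellTiter-Glo luminescence gave cytotoxicity after 18 hours at 37 degrees C. The cells were HepG2 CAGA-GFP in 1% FBS DMEM, stimulated with 500 pg/mL TGF-beta after compound addition. %Activity was normalised to no-cell wells (complete cell-killing) and DMSO (no toxicity), and curves were fitted and classified.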
TDP1 cell noCPT – qHTS for Inhibitors of human tyrosyl-DNA phosphodiesterase 1 (TDP1): qHTS in cells in absence of CPT; DT40 Tdp1-/- hTDP1 cells, no CPT, ATP luminescence, 48 h; Potency, µM (top dose mostly 46.2 µM), without a hit: at the highest dose activity change, negative = growth inhibition, hits mostly inhibitors; actives 15% (n = 420,000); AID 686978, 2013; further: potency means the concentration at half of the fitted maximal effect; on the % scale 0 is the no-effect control and ±100 the full control effect; nearly all actives have a fitted effect of over 55% in size
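DT40 Tdp1-/-;hTDP1 cells, no CPT (DMSO vehicle only), 400 cells/well; compounds pin-transferred; ≥48 hr, 37 °C; CellTiter-Glo 30 min RT dark, luminescence read.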
* hit, by the source's call; i = inactive; ? = inconclusive; / = no result shown; [ ] = another dose, or the depositor's remark. The list is not random: actives were taken first. Their share in the collection is about 19%. Unless noted, the call rests on the fitted dose curve; in most records, active means well fitted curve in the direction sought with a large enough effect; inconclusive means small, poorly fitted or top-dose-only effect, or another doubt; inactive means no such curve, though single readings can be large; an effect the other way counts as inactive or inconclusive.

SMILES	S-ASM inh	IL1B secr inh	TGFb inhibitor	DT40 TDP1 CPT	HepG2 viability	TDP1 cell noCPT
Fc1ccc2ncc3c(-c4ccccc4)n[nH]c3c2c1	/	/	2%	-4%	-7%	-15%
COC(=O)c1ccccc1NC(=O)Cn1cnc([N+](=O)[O-])c1	-2%	0	7%	12%	-3%	13%
CC(=O)N1CCc2cc(NC(=O)C3(C)CCN3Cc3ccccc3OC(F)F)ccc21 (stereo not given)	/	-9	6%	26µM*	-29%	18µM*
COc1cc(OC)c(OC)cc1/C=N/NC(=O)c1ccc(=O)n(C)c1	17%	46	-7%	-21%	-13%	-23%
COc1ccc(Cl)cc1NC(=O)c1nc(S(C)(=O)=O)ncc1N(Cc1ccc(C)cc1)Cc1ccco1	/	/	-2%	8.2µM*	2%	9.2µM*
CCCCNC(=O)c1c(-c2ccccc2)c(-c2ccccc2)nn(C)c1=O	/	/	0%	?	4%	?
COc1ccccc1N1CCN(C(=O)C2CCN(C(=O)c3ccccc3C)CC2)CC1	-4%	11	-2%	-6%	0%	?
O=C1Nc2ccccc2C(=O)N(C2CCCC2)C1C(=O)NC1CC1 (stereo not given)	/	-6	/	-5%	/	6%
CN(C)C=Nc1ccc2nc3c(cc2c1)[nH]c1ccccc13	i	16	?	?	-53%	12µM*
COCCN(CC(=O)Nc1cccc(C)c1C)C(=O)c1ccc(S(=O)(=O)N2CCOCC2)cc1	/	4	0%	4%	3%	8%
O=[N+]([O-])c1cnn(-c2nc(-c3cccs3)cc(C(F)(F)F)n2)c1	-1%	49	12%	5%	-1%	-23%
COCCN1C(=O)c2oc3ccccc3c(=O)c2C1c1ccc(C(=O)OC)cc1 (stereo not given)	-1%	-17	-6%	-11%	0%	-4%
O=C(OCC(=O)N1c2ccccc2Sc2ccccc21)c1cccnc1	3%	24	-3%	-4%	-29%	?
COc1ccccc1OCCOc1ccc(/C=C2\C(=N)N3N=C(S(C)(=O)=O)SC3=NC2=O)cc1	2%	-17	-6%	?	1%	23µM*
CCOc1ccc(NC(=O)CC2C(=O)N(c3cccc(C)c3)C(=O)N2Cc2cccs2)cc1 (stereo not given)	/	/	-21%	?	-37%	21µM*
N#Cc1ccc(OCC(=O)Nc2cc(S(=O)(=O)N3CCOCC3)ccc2N2CCCC2)cc1	5%	-24	14%	0%	-6%	-4%
CCN1CCN(Cc2nnc(-c3ccc(C)cc3)o2)CC1	0%	0	-1%	-13%	6%	5%
COc1ccc(-c2nnn3c2nc(NCc2ccc(C)cc2)c2ccccc23)cc1	/	/	?	15%	-13%	2%
COC(=O)c1ccc(N2CCN(S(=O)(=O)c3ccc(C)cc3)CC2)c([N+](=O)[O-])c1	-13%	8	-12%	18µM*	-28%	21µM*
CN(Cc1cccc(F)c1)C(=O)c1cccc(S(=O)(=O)N2CCN(Cc3ccccc3)CC2)c1	-4%	-26	-41%	?	-6%	?
COc1ccccc1C(=O)N[C@@H]1c2ccccc2C2(CCN(Cc3c(O)cccc3OC)CC2)[C@H]1O	/	/	/	-8%[9.04 µM]	/	18µM*
CC(C)c1ccc(NC(=O)c2ccc(=O)n(Cc3ccccc3)c2)cc1	/	/	?	16µM*	-17%	21µM*
CC(=O)c1cccc(-c2ccc3c(c2)C(C)(Cc2ccccc2F)C(=O)N3)c1 (stereo not given)	/	82	-24%	26µM*	-32%	18µM*
CCN1C(=O)[C@H]2[C@@H](c3ccc(SC4CCCCC4)cc3)N3CCCC[C@@]3(C(=O)OC)[C@H]2C1=O	-16%	0	0%	15µM*	0%	16µM*
CC(C)Cc1nnc(NC(=O)c2ccc(S(=O)(=O)N3CCCC3)cc2)s1	0%	6	6%	-16%	5%	-17%
SMILES	S-ASM inh	IL1B secr inh	TGFb inhibitor	DT40 TDP1 CPT	HepG2 viability	TDP1 cell noCPT
CCOc1ccccc1/C=C/C(=O)c1ccc(Cl)cc1	-2%	i	?	?	-68%	16µM*
COc1ccc(C(=O)NCCS(=O)(=O)NCc2cccnc2)cc1	-4%	5	0%	4%	12%	-29%
COC(=O)C1CCN(c2nc(CN(C)C3CCOC3)nc3cc(OC)c(OC)cc23)CC1 (stereo not given)	/	/	/	11%[9.04 µM]	/	-26%
COc1ccc(C2C(C(=O)c3ccccc3)N3c4ccccc4C=CC3C2[N+](=O)[O-])cc1 (stereo not given)	-20%	-21	84%	7.3µM*	-30%	10µM*
Cc1cccc(-c2nc(=S)c3c(n2Cc2ccco2)CCCC3)c1	-8%	6	-7%	21µM*	-2%	?
Cc1cc2c3c(c1C)C1(C(=O)N3C(C)(C)CC2C)C(C#N)=C(N)Oc2n[nH]c(C)c21 (stereo not given)	1%	-19	0%	?	2%	23µM*
Cc1oc2ccccc2c1CC(=O)NCCCN(C)C	3%	11	-19%	-1%	-14%	-14%
Cc1ccc(N2CC(C)Cn3c2nc2c3c(=O)[nH]c(=O)n2C)cc1C (stereo not given)	-1%	31	-1%	-19%	4%	?
Cc1ccc(S(=O)(=O)N(C)c2cc(S(=O)(=O)N3CCOCC3)c(C)cc2C)cc1	1%	-4	14%	-24%	0%	?
CC(=O)c1c(C)[nH]c(C(=O)OCC(=O)Nc2ccc(Cl)c(S(=O)(=O)N(C)C)c2)c1C	-26%	-29	?	7.3µM*	1%	9.2µM*
Cn1c(=O)c(/C=C/c2ccccc2)nc2ccccc21	i	-2	4%	?	-5%	16µM*
CN(CC(=O)Nc1ccc(S(=O)(=O)N2CCCC2)cc1)Cc1c(F)cccc1Cl	5%	-60*	-13%	15µM*	-4%	16µM*
CCN1CCN(S(=O)(=O)c2ccc(Cl)c(C(=O)N(C)Cc3ccc(C(C)(C)C)cc3)c2)CC1	-4%	-1	-33%	?	-29%	12µM*
COc1ccc(N2C(=O)CS/C2=N\C(=S)Nc2ccccc2)cc1	-3%	31	?	6.5µM*	-1%	5.8µM*
N#Cc1ccc(CN2CCN(C(=O)CNC(=O)Cc3ccccc3)CC2)cc1	-1%	18	12%	-4%	-17%	-1%
